From PubChem BioAssay (EPA / NIEHS) come the findings set out here.

Active and inactive are the calls of the source. The calls were made as follows: active = hit-call score of the fitted dose curve at least 0.9, where 1 is the maximum; inactive = score below 0.9.

As a reminder, the AC50 is the concentration at which the activity in the assay is half-maximal.

Common to all, as to settings: mRNA level, 48 h; actives raise or lower the signal
Read-out in assay [1]: adenosine kinase (ADK) gene, ADK (gene 132)
In words: LTEA_HepaRG_ADK: Life Technologies and Expression Analysis (LTEA) Assay for adenosine kinase (ADK) gene using HepaRG (AID 2283471). The procedure, abridged: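 Read-out is ADK transcript level measured by qRT-PCR and normalised to three housekeeping genes. Cells are human HepaRG, dosed for 48 h at up to 100 uM in 0.5% DMSO. Gain or loss of signal is fitted against DMSO controls.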

Read-out in assay [2]: Alpha-fetoprotein (AFP) gene, AFP (gene 174)
In words: LTEA_HepaRG_AFP: Life Technologies and Expression Analysis (LTEA) Assay for Alpha-fetoprotein (AFP) gene using HepaRG (AID 2283472). The procedure, abridged:
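AFP transcript measured by TaqMan qRT-PCR with three housekeeping genes for normalization, after 48 h chemical treatment of HepaRG cells (top 100 uM, half-log steps, 0.5% DMSO). Gain or loss fitted against vehicle.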

Read-out in assay [3]: BCL2L11 (gene 10018)
The experiment in a line: LTEA_HepaRG_BCL2L11: Life Technologies and Expression Analysis (LTEA) Assay for Bcl-2 (BCL2L11) gene using HepaRG (AID 2283473). In outline: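 Differentiated human HepaRG cells were exposed 48 h in serum-free induction medium to eight half-log concentrations up to 100 uM in 0.5% DMSO, in duplicate. BCL2L11 mRNA was quantified by TaqMan qRT-PCR, normalized to ACTB, GAPDH and POLR2A; induction or repression fitted versus DMSO.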

Read-out in assay [4]: Apolipoprotein A-V (APOA5) gene, APOA5 (gene 116519)
In words: LTEA_HepaRG_APOA5: Life Technologies and Expression Analysis (LTEA) Assay for Apolipoprotein A-V (APOA5) gene using HepaRG (AID 2283474). In outline:
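Differentiated HepaRG cells in serum-free induction medium, exposed 48 h in duplicate to eight half-log concentrations topping at 100 uM (0.5% DMSO). APOA5 mRNA by Fluidigm TaqMan qRT-PCR, normalized to ACTB, GAPDH and POLR2A; bidirectional fit versus DMSO.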

Read-out in assay [5]: Apoptosis regulator Bcl-2 (Homo sapiens) (UniProt P10415)
The experiment in a line: LTEA_HepaRG_BCL2: Life Technologies and Expression Analysis (LTEA) Assay for Bcl-2 gene using HepaRG (AID 2283475). In outline:
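qRT-PCR of BCL2 transcript, normalized to three housekeeping genes (ACTB, GAPDH, POLR2A), after 48 h chemical exposure of HepaRG cells; concentrations top 100 uM with half-log dilutions, 0.5% DMSO vehicle, duplicates; changes up or down fitted relative to vehicle.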

Read-out in assay [6]: Bcl-2 (BID) gene, BID (gene 637)
The experiment in a line: LTEA_HepaRG_BID: Life Technologies and Expression Analysis (LTEA) Assay for Bcl-2 (BID) gene using HepaRG (AID 2283476). The procedure, abridged:
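Duplicate 48 h treatments of HepaRG cells in serum-free induction medium spanned 100 uM downward in half-log steps, 0.5% DMSO. Transcript change quantified by qRT-PCR against three housekeeping genes, fitted up or down versus DMSO.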

Read-out in assay [7]: Caspase-3 (Homo sapiens) (UniProt P42574)
In words: LTEA_HepaRG_CASP3: Life Technologies and Expression Analysis (LTEA) Assay for cysteine-aspartic acid protease (CASP3) using HepaRG (AID 2283477). In outline:
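Differentiated HepaRG cells, plated 48 h, were treated in duplicate in serum-free induction medium for 48 h with eight half-log concentrations up to 100 uM in 0.5% DMSO. CASP3 mRNA measured by qRT-PCR, normalized to ACTB, GAPDH, POLR2A.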

Read-out in assay [8]: Cytochrome P450 (CYP24A1), CYP24A1 (gene 1591)
In words: LTEA_HepaRG_CYP24A1: Life Technologies and Expression Analysis (LTEA) Assay for Cytochrome P450 (CYP24A1) using HepaRG (AID 2283478). In outline: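 HepaRG cells plated 48 h, then exposed in duplicate in serum-free induction medium for 48 h to 8-point half-log series from 100 uM in 0.5% DMSO. CYP24A1 mRNA by Fluidigm qRT-PCR, normalized to ACTB, GAPDH, POLR2A; bidirectional fit versus DMSO.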

Read-out in assay [9]: Cytochrome P450 (CYP1A2), CYP1A2 (gene 1544)
The experiment in a line: LTEA_HepaRG_CYP1A2: Life Technologies and Expression Analysis (LTEA) Assay for Cytochrome P450 (CYP1A2) using HepaRG (AID 2283479). The procedure, abridged: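 Differentiated human HepaRG cells in serum-free induction medium exposed 48 hours in duplicate to 8 half-log concentrations from 100 uM, 0.5% DMSO. CYP1A2 mRNA quantified by qRT-PCR, normalized to ACTB, GAPDH and POLR2A; bidirectional fitting versus DMSO.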

Read-out in assay [10]: cysteine-aspartic acid protease (CASP8), CASP8 (gene 841)
In words: LTEA_HepaRG_CASP8: Life Technologies and Expression Analysis (LTEA) Assay for cysteine-aspartic acid protease (CASP8) using HepaRG (AID 2283480). In outline: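 qRT-PCR readout of CASP8 mRNA, normalized to three housekeeping genes, after 48 h chemical exposure of HepaRG cells; 8-point half-log series, top 100 uM, 0.5% DMSO vehicle. Bidirectional curve fitting against DMSO baseline.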

Read-out in assay [11]: Cytochrome P450 (CYP2B6), CYP2B6 (gene 1555)
The experiment in a line: LTEA_HepaRG_CYP2B6: Life Technologies and Expression Analysis (LTEA) Assay for Cytochrome P450 (CYP2B6) using HepaRG (AID 2283481). The procedure, abridged:
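Differentiated human HepaRG cells in serum-free induction medium, dosed in duplicate for 48 h over 8 half-log concentrations topping at 100 uM (0.5% DMSO). CYP2B6 mRNA measured by TaqMan qRT-PCR, normalized to ACTB, GAPDH, POLR2A; bidirectional fit versus DMSO.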

Read-out in assay [12]: Cytochrome P450 2C19 (Homo sapiens) (UniProt P33261)
In words: LTEA_HepaRG_CYP2C19: Life Technologies and Expression Analysis (LTEA) Assay for CYP2C19 using HepaRG (AID 2283482). In outline:
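Differentiated HepaRG cells in serum-free induction medium exposed 48 h in duplicate, 8 concentrations from 100 uM by half-log steps in 0.5% DMSO. CYP2C19 mRNA measured by TaqMan qRT-PCR, normalized to ACTB, GAPDH, POLR2A. Bidirectional fit versus DMSO.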

Read-out in assay [13]: CYP2C8 (gene 1558)
The experiment in a line: LTEA_HepaRG_CYP2C8: Life Technologies and Expression Analysis (LTEA) Assay for CYP2C8 using HepaRG (AID 2283483). The procedure, abridged:
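HepaRG (human liver line), 48 h chemical exposure, 8-pt half-log series from 100 uM, 0.5% DMSO vehicle. Readout: CYP2C8 transcript by qRT-PCR, housekeeping-normalized. Bidirectional fit vs DMSO baseline.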

Read-out in assay [14]: CYP2C9 (gene 1559)
In words: LTEA_HepaRG_CYP2C9: Life Technologies and Expression Analysis (LTEA) Assay for CYP2C9 using HepaRG (AID 2283484). The procedure, abridged:
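HepaRG, 48 h dosing, 8-pt half-log series, top 100 uM, 0.5% DMSO vehicle. Read-out: CYP2C9 transcript by TaqMan qRT-PCR, housekeeping-normalized (ACTB/GAPDH/POLR2A). Gain or loss fitted vs DMSO baseline.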

Read-out in assay [15]: CYP2E1 (gene 1571)
The experiment in a line: LTEA_HepaRG_CYP2E1: Life Technologies and Expression Analysis (LTEA) Assay for CYP2E1 using HepaRG (AID 2283485). The procedure, abridged:
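CYP2E1 transcript measured by Fluidigm qRT-PCR against three housekeeping genes in human HepaRG cells treated 48 h (top 100 uM, half-log steps, 0.5% DMSO vehicle). Gain or loss fitted relative to DMSO baseline.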

Read-out in assay [16]: CYP4A11 (gene 1579)
The experiment in a line: LTEA_HepaRG_CYP4A11: Life Technologies and Expression Analysis (LTEA) Assay for CYP4A11 using HepaRG (AID 2283486). The procedure, abridged: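 Differentiated HepaRG cells, 48 h after plating, exposed in duplicate for 48 h to 8 half-log concentrations up to 100 uM in 0.5% DMSO in serum-free induction medium. CYP4A11 mRNA measured by TaqMan qRT-PCR, normalized to ACTB, GAPDH and POLR2A.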

Read-out in assay [17]: Cytochrome P450 3A4 (Homo sapiens) (UniProt P08684)
The experiment in a line: LTEA_HepaRG_CYP3A4: Life Technologies and Expression Analysis (LTEA) Assay for CYP3A4 using HepaRG (AID 2283487). The procedure, abridged:
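HepaRG, 48 h exposure, 8-pt CRC from 100 uM (half-log), 0.5% DMSO, duplicates; serum-free induction medium. Readout: CYP3A4 mRNA, qRT-PCR, ACTB/GAPDH/POLR2A normalization. Bidirectional fit vs DMSO.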

Read-out in assay [18]: DNA damage-inducible transcript 3 (DDIT3), DDIT3 (gene 1649)
The experiment in a line: LTEA_HepaRG_DDIT3: Life Technologies and Expression Analysis (LTEA) Assay for DNA damage-inducible transcript 3 (DDIT3) using HepaRG (AID 2283488). In outline: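 DDIT3 transcript was quantified by qRT-PCR with ACTB/GAPDH/POLR2A normalization after 48 h chemical treatment of differentiated HepaRG cells in 0.5% DMSO. Dosing was eight-point, half-log, top 100 uM, duplicate wells. Curves fitted bidirectionally versus DMSO.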

Read-out in assay [19]: Pro-epidermal growth factor (Homo sapiens) (UniProt P01133)
The experiment in a line: LTEA_HepaRG_EGF: Life Technologies and Expression Analysis (LTEA) Assay for Epidermal growth factor (EGF) using HepaRG (AID 2283489). In outline:
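HepaRG cells (~100,000/well, 48 h pre-culture) exposed in duplicate for 48 h in serum-free induction medium to 8 half-log concentrations up to 100 uM in 0.5% DMSO. EGF mRNA by qRT-PCR, normalized to ACTB/GAPDH/POLR2A; bidirectional fit versus DMSO.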

Read-out in assay [20]: Early growth response protein 1 (EGR1) transcription factor, EGR1 (gene 1958)
The experiment in a line: LTEA_HepaRG_EGR1: Life Technologies and Expression Analysis (LTEA) Assay for Early growth response protein 1 (EGR1) transcription factor using HepaRG (AID 2283490). In outline: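 HepaRG, 48 h exposure, 8-pt half-log series from 100 uM, 0.5% DMSO vehicle; EGR1 transcript by TaqMan qRT-PCR (Fluidigm array), housekeeping-normalized; bidirectional fit relative to DMSO baseline.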

Cytochrome P450 2C19 (Homo sapiens), sequence (P33261 whole entry, looked up): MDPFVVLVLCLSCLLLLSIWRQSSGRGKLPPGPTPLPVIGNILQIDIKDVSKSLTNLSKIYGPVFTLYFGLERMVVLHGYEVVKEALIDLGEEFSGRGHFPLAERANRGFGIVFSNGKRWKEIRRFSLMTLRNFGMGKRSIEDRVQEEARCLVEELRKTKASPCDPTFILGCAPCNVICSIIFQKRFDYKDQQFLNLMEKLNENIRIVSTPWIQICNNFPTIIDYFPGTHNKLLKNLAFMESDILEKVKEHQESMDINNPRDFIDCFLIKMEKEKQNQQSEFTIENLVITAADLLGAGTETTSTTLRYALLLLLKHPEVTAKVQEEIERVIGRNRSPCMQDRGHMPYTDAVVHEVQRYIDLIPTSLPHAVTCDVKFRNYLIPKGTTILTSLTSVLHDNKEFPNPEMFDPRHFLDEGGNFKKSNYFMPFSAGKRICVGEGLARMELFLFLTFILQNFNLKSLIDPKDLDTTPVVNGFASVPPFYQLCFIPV
Apoptosis regulator Bcl-2 (Homo sapiens), sequence (P10415 whole entry, looked up): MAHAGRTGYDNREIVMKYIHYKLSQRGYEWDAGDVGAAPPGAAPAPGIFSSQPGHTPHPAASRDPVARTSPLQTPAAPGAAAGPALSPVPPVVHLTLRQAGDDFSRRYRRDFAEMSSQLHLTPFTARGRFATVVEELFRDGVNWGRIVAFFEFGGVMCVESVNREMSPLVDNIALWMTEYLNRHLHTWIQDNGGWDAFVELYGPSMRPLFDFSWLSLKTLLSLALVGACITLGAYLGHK
Cytochrome P450 3A4 (Homo sapiens), sequence (P08684 whole entry, looked up): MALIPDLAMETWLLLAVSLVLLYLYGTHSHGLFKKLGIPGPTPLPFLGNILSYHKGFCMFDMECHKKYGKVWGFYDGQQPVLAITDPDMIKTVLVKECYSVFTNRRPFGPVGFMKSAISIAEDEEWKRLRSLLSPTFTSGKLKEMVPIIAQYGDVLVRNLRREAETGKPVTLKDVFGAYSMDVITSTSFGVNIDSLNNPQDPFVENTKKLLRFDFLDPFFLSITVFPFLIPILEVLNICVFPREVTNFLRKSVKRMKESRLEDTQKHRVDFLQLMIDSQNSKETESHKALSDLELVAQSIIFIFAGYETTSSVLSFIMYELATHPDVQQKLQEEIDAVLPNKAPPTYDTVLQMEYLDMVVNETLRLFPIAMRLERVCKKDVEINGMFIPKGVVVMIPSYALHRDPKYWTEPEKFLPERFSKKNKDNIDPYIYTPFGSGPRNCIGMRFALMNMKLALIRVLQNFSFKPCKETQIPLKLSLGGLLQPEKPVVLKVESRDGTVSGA
Caspase-3 (Homo sapiens), sequence (P42574 whole entry, looked up): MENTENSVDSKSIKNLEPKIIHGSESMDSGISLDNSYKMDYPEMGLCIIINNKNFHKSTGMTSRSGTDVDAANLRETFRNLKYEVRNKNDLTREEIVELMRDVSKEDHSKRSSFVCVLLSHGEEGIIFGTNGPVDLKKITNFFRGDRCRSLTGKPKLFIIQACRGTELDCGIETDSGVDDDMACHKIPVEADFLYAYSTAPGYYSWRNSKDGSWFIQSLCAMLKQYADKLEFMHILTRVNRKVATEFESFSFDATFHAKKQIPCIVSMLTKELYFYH

Take `CC(C)CCCCCCOC(=O)CCCCC(=O)OCCCCCCC(C)C`: the outcome in assay [1], in [2], in [3], in assay [4], in assay [5] and in [6] was inactive. For the same molecule, the molecule was classed as inactive in assay [7], in assay [8], in assay [10], in assay [12], in [13] and in assay [14]. In addition, the outcome in assay [15], in [16], in [17], in assay [18], in assay [19] and in assay [20] was inactive. Also, the figures for the AC50 in assay [9] and in assay [11] were 50 µM (active) and 31.8 µM (active), respectively.

In the case of `ClC1=C(Cl)C(Cl)(Cl)C(Cl)=C1Cl`, the call in assay [1], in [2], in assay [3], in assay [4], in [5] and in assay [6] was inactive. In addition, the molecule was classed as inactive in assay [7], in assay [8], in assay [9], in assay [10], in assay [11] and in [12]. For the same molecule, the molecule was classed as inactive in assay [13], in assay [14], in [15], in assay [16], in assay [17] and in assay [18]. The molecule was called inactive in assay [19] and in [20].

Turning to `CN1CCN(c2ccccc2/C=C2\SCCN(c3ccc(Cl)c(Cl)c3)C2=O)CC1`, the call in assay [1], in [3], in [4], in [5], in assay [7] and in assay [8] was inactive. Besides, the result in assay [12], in assay [13], in assay [14], in assay [17] and in assay [19] was inactive. For the same molecule, the AC50 in assay [2] was 11.5 µM (active); in assay [6], 83.9 µM (active); in [9], 4.69 µM (active); in assay [10] it was 93.4 µM (active); in assay [11], 50 µM (active); in [15] it was 12.8 µM (active). For the same molecule, the AC50 is 17.4 µM (active) in [16], 50 µM (active) in assay [18] and 83 µM (active) in assay [20].
